Data as given in PubChem BioAssay (NCATS).
Records with an inconclusive call do not appear. Active and inactive are the calls of the source. Unless noted, calls follow the shape of the dose curve; as a rule, active = well fitted inhibition curve with a large enough effect; inconclusive = small, poorly fitted or top-dose-only effect; inactive = flat fitted curve, though single readings scatter.

Columns and labels:
[1] = qHTS drug screen for cell cycle checkpoint inhibitors in PARPi-resistant BRCA-mutant ovarian cancer cell lines. (AID 1963452; calls by dose curve); conditions: PEO1/OlaR viability, CellTiter-Glo luminescence, 96 h, stronger effect = lower value
Summary of the method: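 PEO1, PEO4 and PEO1/OlaR ovarian cancer cells, 600 per well, exposed 96 h at 37C to a dilution series. Viability read by CellTiter-Glo luminescence, normalized to DMSO and empty wells; activity summarized as Z-AUC.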

[2] = qHTS profiling for inhibitors of Plasmodium falciparum proliferation (AID 504749); also: nearly all actives have a fitted effect of over 60% in size; also: potency is read from the fitted curve at half-maximal effect;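 as to activity, negative = inhibition: 0% = DMSO vehicle and full inhibition = artemisinin control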; conditions: P. falciparum in erythrocytes, SYBR Green DNA, 72 h
Summary of the method: (§1)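 P. falciparum-infected erythrocytes (0.3% parasitemia, 2.5% hematocrit) incubated with compound 72 h at 37 C, 5% CO2. Parasite DNA detected by SYBR Green after lysis, overnight at room temperature; normalised to 0.29 uM artemisinin and DMSO.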

[3] = system: 3D7; assay: as above; conditions: P. falciparum in erythrocytes, SYBR Green DNA, 72 h; series mostly up to 28.7 µM
Summary of the method: as §1

[4] = system: 7G8; assay: as above; conditions: P. falciparum in erythrocytes, SYBR Green DNA, 72 h; series mostly up to 28.7 µM
Summary of the method: as §1

[5] = system: AA1029; assay: as above; conditions: P. falciparum in erythrocytes, SYBR Green DNA, 72 h; series mostly up to 28.7 µM
Summary of the method: as §1

[6] = system: AS120; assay: as above; conditions: P. falciparum in erythrocytes, SYBR Green DNA, 72 h; series mostly up to 28.7 µM
Summary of the method: as §1

[7] = system: ATS189; assay: as above; conditions: P. falciparum in erythrocytes, SYBR Green DNA, 72 h; series mostly up to 28.7 µM
Summary of the method: as §1

[8] = system: ATS95; assay: as above; conditions: P. falciparum in erythrocytes, SYBR Green DNA, 72 h; series mostly up to 28.7 µM
Summary of the method: as §1

[9] = system: C2A; assay: as above; conditions: P. falciparum in erythrocytes, SYBR Green DNA, 72 h; series mostly up to 28.7 µM
Summary of the method: as §1

[10] = system: CP185; assay: as above; conditions: P. falciparum in erythrocytes, SYBR Green DNA, 72 h; series mostly up to 28.7 µM
Summary of the method: as §1

[11] = system: CP191; assay: as above; conditions: P. falciparum in erythrocytes, SYBR Green DNA, 72 h; series mostly up to 28.7 µM
Summary of the method: as §1

[12] = system: CP192; assay: as above; conditions: P. falciparum in erythrocytes, SYBR Green DNA, 72 h; series mostly up to 28.7 µM
Summary of the method: as §1

[13] = system: CP194; assay: as above; conditions: P. falciparum in erythrocytes, SYBR Green DNA, 72 h; series mostly up to 28.7 µM
Summary of the method: as §1

[14] = system: CP201; assay: as above; conditions: P. falciparum in erythrocytes, SYBR Green DNA, 72 h; series mostly up to 28.7 µM
Summary of the method: as §1

[15] = system: CP203; assay: as above; conditions: P. falciparum in erythrocytes, SYBR Green DNA, 72 h; series mostly up to 28.7 µM
Summary of the method: as §1

[16] = system: CP211; assay: as above; conditions: P. falciparum in erythrocytes, SYBR Green DNA, 72 h; series mostly up to 28.7 µM
Summary of the method: as §1

[17] = qHTS for identification of novel therapeutic agents for treatment of microphthalmiaassociated transcription factor (MiT) renal cell carcinoma (RCC) (AID 1963991); conditions: CellTiter-Glo, 48 h, stronger effect = lower value;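 also: curves scaled with 100% = DMSO viability and 0% = empty wells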
Summary of the method: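 UOK109/UOK124/UOK145 (TFE3 fusions, three partners); 500 cells/well; MIPE v4.0, 1912 cpds, 11 conc.; 48 h, 37 C; CellTiter-Glo, 15 min RT; lum. Norm.: DMSO 100%, empty 0%.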

[18] = measured here: PEO1 parental Z-AUC
[19] = TFE3-RCC UOK109 viability, measured here: UOK109 Z-AUC
[20] = TFE3-RCC viability, measured here: UOK124 Z-AUC
[21] = TFE3-RCC viability, measured here: UOK145 Z-AUC
[22] = at 28.7 µM (top of the series), parasite line A
[23] = at 28.7 µM (top of the series), parasite line B

Nc1nc2c(ncn2COC(CO)CO)c(=O)[nH]1
1.36: Z-AUC [1, 18]
inactive: Z-AUC [1] 1.34 | activity, negative = inhibition ([2]; at 12.8 µM (top of the series), parasite line A) -0.332% | activity, negative = inhibition ([2]; at 12.8 µM (top of the series), parasite line B) 8.95% | Potency [3] | Potency [4] | Potency [5] | Potency [6] | Potency [7] | Potency [8] | Potency [9] | Potency [10] | Potency [11] | Potency [12] | Potency [13] | Potency [14] | Potency [15] | Potency [16]
1.37: Z-AUC ([1]; measured here: PEO4 Z-AUC)

CC(=O)OCC(CCn1cnc2cnc(N)nc21)COC(C)=O
1.62: Z-AUC ([1]; measured here: PEO4 Z-AUC)
0.498: z-score [17, 20]
inactive: Z-AUC [1] 1.18 | activity, negative = inhibition [2, 22] -2.23% | activity, negative = inhibition [2, 23] 0.392% | Potency [3] | Potency [4] | Potency [5] | Potency [6] | Potency [7] | Potency [8] | Potency [9] | Potency [10] | Potency [11] | Potency [12] | Potency [13] | Potency [14] | Potency [15] | Potency [16]
0.583: z-score [17, 19]
1.13: z-score [17, 21]
1.12: Z-AUC [1, 18]

NCCS(=O)(=O)O
0.568: Z-AUC ([1]; measured here: PEO4 Z-AUC)
0.854: z-score [17, 20]
0.571: Z-AUC [1, 18]
inactive: Z-AUC [1] 1.22 | activity, negative = inhibition [2, 22] 5.98% | activity, negative = inhibition [2, 23] -25.3% | Potency [3] | Potency [4] | Potency [5] | Potency [6] | Potency [7] | Potency [8] | Potency [9] | Potency [10] | Potency [11] | Potency [12] | Potency [13] | Potency [14] | Potency [15] | Potency [16]
0.716: z-score [17, 21]
0.929: z-score [17, 19]

Cn1cnc2c1c(=O)[nH]c(=O)n2C
inactive: Z-AUC [1] -0.393 | activity, negative = inhibition [2, 22] 1.87% | activity, negative = inhibition [2, 23] -0.248% | Potency [3] | Potency [4] | Potency [5] | Potency [6] | Potency [7] | Potency [8] | Potency [9] | Potency [10] | Potency [11] | Potency [12] | Potency [13] | Potency [14] | Potency [15] | Potency [16]
-0.709: Z-AUC ([1]; measured here: PEO4 Z-AUC)
-0.653: Z-AUC [1, 18]

OCCN1CCN(CCCN2c3ccccc3Sc3ccc(C(F)(F)F)cc32)CC1
0.459: Z-AUC [1, 18]
inactive: Z-AUC [1] 0.453
active: Potency ([2]; parasite line A) 7.08 µM | Potency ([2]; parasite line B) 10 µM | Potency [3] 7.08 µM | Potency [4] 3.16 µM | Potency [5] 12.6 µM | Potency [6] 10 µM | Potency [7] 8.91 µM | Potency [8] 11.2 µM | Potency [9] 12.6 µM | Potency [10] 11.2 µM | Potency [11] 7.94 µM | Potency [13] 10.7 µM | Potency [14] 8.49 µM | Potency [15] 13.5 µM | Potency [16] 7.57 µM
0.195: Z-AUC ([1]; measured here: PEO4 Z-AUC)

CNCCCC12CCC(c3ccccc31)c1ccccc12
0.397: Z-AUC [1, 18]
active: Potency [4] 10 µM
0.261: Z-AUC ([1]; measured here: PEO4 Z-AUC)
inactive: Z-AUC [1] -0.42 | activity, negative = inhibition [2, 22] 0.742% | activity, negative = inhibition [2, 23] -2.12% | Potency [3] | Potency [5] | Potency [6] | Potency [7] | Potency [9] | Potency [10] | Potency [12] | Potency [14]

COc1ccc(CCN(C)CCCC(C#N)(c2ccc(OC)c(OC)c2)C(C)C)cc1OC (stereo not drawn)
0.721: Z-AUC [1, 18]
0.794: z-score [17, 19]
inactive: Z-AUC [1] 0.76 | activity, negative = inhibition [2, 22] 7.01% | activity, negative = inhibition [2, 23] 8.01% | Potency [3] | Potency [6] | Potency [7] | Potency [8] | Potency [9] | Potency [10] | Potency [11] | Potency [12] | Potency [14]
0.393: z-score [17, 20]
0.327: z-score [17, 21]
1.08: Z-AUC ([1]; measured here: PEO4 Z-AUC)

CS(=O)(=O)CCNCc1ccc(-c2ccc3ncnc(Nc4ccc(OCc5cccc(F)c5)c(Cl)c4)c3c2)o1
0.248: Z-AUC [1, 18]
inactive: Z-AUC [1] 0.292 | activity, negative = inhibition [2, 22] 6.38% | activity, negative = inhibition [2, 23] -5.13% | Potency [3] | Potency [4] | Potency [5] | Potency [6] | Potency [7] | Potency [8] | Potency [9] | Potency [10] | Potency [11] | Potency [12] | Potency [13] | Potency [14] | Potency [15] | Potency [16]
0.473: Z-AUC ([1]; measured here: PEO4 Z-AUC)

Nc1nnc(-c2cccc(Cl)c2Cl)c(N)n1
0.568: Z-AUC [1, 18]
0.453: Z-AUC ([1]; measured here: PEO4 Z-AUC)
inactive: Z-AUC [1] -0.438 | activity, negative = inhibition [2, 22] -17% | activity, negative = inhibition [2, 23] -20% | Potency [3] | Potency [4] | Potency [5] | Potency [6] | Potency [7] | Potency [8] | Potency [9] | Potency [10] | Potency [11] | Potency [12] | Potency [13] | Potency [14] | Potency [15] | Potency [16]

N[C@@H](Cc1c[nH]c2ccc(O)cc12)C(=O)O
0.415: z-score [17, 20]
-0.162: Z-AUC ([1]; measured here: PEO4 Z-AUC)
inactive: Z-AUC [1] -0.189 | activity, negative = inhibition [2, 22] 15.9% | activity, negative = inhibition [2, 23] 15.8% | Potency [3] | Potency [4] | Potency [5] | Potency [6] | Potency [7] | Potency [8] | Potency [9] | Potency [10] | Potency [11] | Potency [12] | Potency [13] | Potency [14] | Potency [15] | Potency [16]
0.556: z-score [17, 21]
0.236: z-score [17, 19]
-0.312: Z-AUC [1, 18]

CCOC(=O)Nc1ccc(NCc2ccc(F)cc2)nc1N
-0.223: Z-AUC [1, 18]
inactive: Z-AUC [1] -0.444 | Potency [15]
active: Potency ([2]; parasite line A) 7.94 µM | Potency ([2]; parasite line B) 12.6 µM | Potency [3] 7.94 µM | Potency [4] 10 µM | Potency [5] 11.2 µM | Potency [6] 12.6 µM | Potency [7] 10 µM | Potency [11] 11.2 µM
0.955: z-score [17, 19]
-0.051: Z-AUC ([1]; measured here: PEO4 Z-AUC)
0.317: z-score [17, 21]
0.938: z-score [17, 20]

Cc1ccc(C(=O)Nc2ccc(S(=O)(=O)O)c3cc(S(=O)(=O)O)cc(S(=O)(=O)O)c23)cc1NC(=O)c1cccc(NC(=O)Nc2cccc(C(=O)Nc3cc(C(=O)Nc4ccc(S(=O)(=O)O)c5cc(S(=O)(=O)O)cc(S(=O)(=O)O)c45)ccc3C)c2)c1
0.0489: z-score [17, 19]
0.903: Z-AUC [1, 18]
-1.39: z-score [17, 20]
inactive: Z-AUC [1] 0.147 | Potency [3] | Potency [4] | Potency [7] | Potency [9] | Potency [10] | Potency [11] | Potency [12] | Potency [13] | Potency [14] | Potency [15] | Potency [16]
-0.47: z-score [17, 21]
0.677: Z-AUC ([1]; measured here: PEO4 Z-AUC)
